Experimental data as given in the supplement of paper PMC10849652.
Targets with a hit are over-represented here; the source holds about 8,800 in all. About 0.5% of all pairs of compound and target were hits. A number with no mark means an inactive call.

How the values were obtained:
Experiment in all cases: log2 fold change, soluble protein after heating vs DMSO (PISA); higher = thermal stabilisation; K562 lysate, 10 uM; active = over 0.2 and 3.5 SD of the protein, either way, in both replicates (recomputed)
[1] = compound: CN1CC[C@H](c2c(O)cc(O)c3c(=O)cc(-c4ccccc4Cl)oc23)[C@H](O)C1 [alvocidib]
How it was run: (§1)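 Following dounce homogenisation of K562 pellets in PBS pH 7.4 with 1 mM MgCl2, crude extract at 1 mg/mL protein was incubated for 30 min with 10 μM compound. Aliquots were then heated for 3 min over 48°C-58°C and pooled, NP-40 was added to 0.5% at 4°C, and soluble protein was recovered as the supernatant at 21,000xg for 90 min. Channel-sum-equalised TMTpro 16plex LC-MS/MS quantified this protein. Each value, from duplicates, is a log-two fold change in thermal stability relative to solvent controls.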

[2] = compound: CN1CCc2c(c3ccccc3n2Cc2ccc(C(=O)NO)cc2)C1 [Tubastatin A]
How it was run: as §1

[3] = compound: CNC(=O)C1=CC=CC=C1NC2=NC(=NC=C2Cl)NC3=C(C=C(C=C3)N4CCOCC4)OC
How it was run: as §1

[4] = compound: CNC(=O)c1ccc(Nc2ncc(C(F)(F)F)c(NCc3nccnc3N(C)S(C)(=O)=O)n2)cc1 [defactinib]
How it was run: as §1

[5] = compound: CNc1nc(-c2ccc3c(N)n[nH]c3c2)cc(N2C[C@@H](C(=O)NC3CCCCC3)CC[C@H]2C)n1
How it was run: as §1

[6] = compound: COC(=O)N[C@@H](C)CNc1nccc(-c2cn(C(C)C)nc2-c2cc(Cl)cc(NS(C)(=O)=O)c2F)n1 [encorafenib]
How it was run: as §1

[7] = compound: COC(=O)[C@H](CCSC)NC(=O)C1=C(C=C(C=C1)NC[C@H](CS)N)C2=CC=CC=C2
How it was run: as §1

[8] = compound: COc1cc(Nc2ncc3c(n2)-c2ccc(Cl)cc2C(c2c(F)cccc2OC)=NC3)ccc1C(=O)O [alisertib]
How it was run: as §1

[9] = compound: COc1cc2nc(-c3cc(F)ccc3O)nc(N[C@@H]3CNC[C@H]3C(C)(C)O)c2cc1OC
How it was run: as §1

[10] = compound: COc1cc2ncnc(Nc3ccc(F)c(Cl)c3)c2cc1OCCCN1CCOCC1 [gefitinib]
How it was run: as §1

Sequence of UniProt Q14103 (Q14103 whole entry, looked up): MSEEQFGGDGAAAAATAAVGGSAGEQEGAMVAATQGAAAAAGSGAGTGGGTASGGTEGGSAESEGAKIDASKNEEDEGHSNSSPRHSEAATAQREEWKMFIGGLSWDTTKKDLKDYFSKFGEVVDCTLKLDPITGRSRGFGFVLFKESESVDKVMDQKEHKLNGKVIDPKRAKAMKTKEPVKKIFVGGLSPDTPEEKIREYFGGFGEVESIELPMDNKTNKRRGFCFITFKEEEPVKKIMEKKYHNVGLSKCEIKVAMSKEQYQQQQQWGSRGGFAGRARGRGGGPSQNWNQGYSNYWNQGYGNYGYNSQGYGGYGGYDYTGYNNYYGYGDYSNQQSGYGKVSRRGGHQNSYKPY
Sequence of UniProt P19367 (P19367 whole entry, looked up): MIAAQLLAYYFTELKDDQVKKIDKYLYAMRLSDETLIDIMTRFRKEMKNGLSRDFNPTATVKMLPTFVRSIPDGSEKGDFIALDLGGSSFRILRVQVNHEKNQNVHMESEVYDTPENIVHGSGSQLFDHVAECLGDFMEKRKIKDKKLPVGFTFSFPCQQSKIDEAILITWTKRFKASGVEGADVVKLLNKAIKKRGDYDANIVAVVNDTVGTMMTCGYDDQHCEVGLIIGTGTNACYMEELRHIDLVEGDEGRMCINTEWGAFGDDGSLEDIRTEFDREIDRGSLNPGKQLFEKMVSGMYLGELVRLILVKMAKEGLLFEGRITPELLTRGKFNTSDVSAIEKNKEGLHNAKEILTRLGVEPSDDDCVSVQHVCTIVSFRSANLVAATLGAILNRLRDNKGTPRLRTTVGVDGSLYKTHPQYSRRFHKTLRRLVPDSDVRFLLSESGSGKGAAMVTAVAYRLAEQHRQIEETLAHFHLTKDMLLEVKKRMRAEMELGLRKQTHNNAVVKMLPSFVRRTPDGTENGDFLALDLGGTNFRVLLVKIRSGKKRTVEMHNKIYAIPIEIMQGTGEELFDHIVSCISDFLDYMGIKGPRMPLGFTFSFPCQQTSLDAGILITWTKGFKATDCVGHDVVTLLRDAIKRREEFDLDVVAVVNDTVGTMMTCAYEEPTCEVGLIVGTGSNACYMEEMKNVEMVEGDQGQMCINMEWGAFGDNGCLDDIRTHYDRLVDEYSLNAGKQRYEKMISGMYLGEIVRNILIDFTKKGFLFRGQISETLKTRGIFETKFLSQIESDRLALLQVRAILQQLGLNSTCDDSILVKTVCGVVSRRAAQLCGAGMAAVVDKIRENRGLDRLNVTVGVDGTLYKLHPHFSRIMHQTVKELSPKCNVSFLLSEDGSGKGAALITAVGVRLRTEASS
Sequence of UniProt Q9NSE4 (Q9NSE4 whole entry, looked up): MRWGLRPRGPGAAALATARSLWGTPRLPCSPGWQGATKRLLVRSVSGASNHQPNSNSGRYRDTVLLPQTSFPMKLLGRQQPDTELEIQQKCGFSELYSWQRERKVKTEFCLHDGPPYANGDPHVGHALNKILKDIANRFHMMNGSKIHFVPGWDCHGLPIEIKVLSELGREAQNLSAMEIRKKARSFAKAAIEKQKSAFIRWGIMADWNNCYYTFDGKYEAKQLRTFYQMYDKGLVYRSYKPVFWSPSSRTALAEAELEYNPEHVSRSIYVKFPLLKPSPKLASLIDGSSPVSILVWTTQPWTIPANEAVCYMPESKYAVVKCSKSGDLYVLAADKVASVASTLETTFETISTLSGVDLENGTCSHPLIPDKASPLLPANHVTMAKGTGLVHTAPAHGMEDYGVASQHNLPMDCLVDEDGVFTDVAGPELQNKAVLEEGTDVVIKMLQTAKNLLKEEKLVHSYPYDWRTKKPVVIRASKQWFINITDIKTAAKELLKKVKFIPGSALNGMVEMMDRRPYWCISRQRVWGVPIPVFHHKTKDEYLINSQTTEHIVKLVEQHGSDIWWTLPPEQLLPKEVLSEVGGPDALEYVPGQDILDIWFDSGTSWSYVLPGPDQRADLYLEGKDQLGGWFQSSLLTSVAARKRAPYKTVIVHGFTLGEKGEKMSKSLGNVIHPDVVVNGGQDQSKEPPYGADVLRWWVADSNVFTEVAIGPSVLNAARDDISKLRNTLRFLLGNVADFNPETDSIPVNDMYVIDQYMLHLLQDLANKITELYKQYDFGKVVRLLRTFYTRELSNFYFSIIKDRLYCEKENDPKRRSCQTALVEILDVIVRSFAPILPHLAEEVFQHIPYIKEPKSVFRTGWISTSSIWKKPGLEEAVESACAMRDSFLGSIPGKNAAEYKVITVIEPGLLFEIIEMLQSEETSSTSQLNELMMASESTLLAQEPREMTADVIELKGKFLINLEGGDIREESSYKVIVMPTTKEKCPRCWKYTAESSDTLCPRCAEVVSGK
Sequence of UniProt Q07666 (Q07666 whole entry, looked up): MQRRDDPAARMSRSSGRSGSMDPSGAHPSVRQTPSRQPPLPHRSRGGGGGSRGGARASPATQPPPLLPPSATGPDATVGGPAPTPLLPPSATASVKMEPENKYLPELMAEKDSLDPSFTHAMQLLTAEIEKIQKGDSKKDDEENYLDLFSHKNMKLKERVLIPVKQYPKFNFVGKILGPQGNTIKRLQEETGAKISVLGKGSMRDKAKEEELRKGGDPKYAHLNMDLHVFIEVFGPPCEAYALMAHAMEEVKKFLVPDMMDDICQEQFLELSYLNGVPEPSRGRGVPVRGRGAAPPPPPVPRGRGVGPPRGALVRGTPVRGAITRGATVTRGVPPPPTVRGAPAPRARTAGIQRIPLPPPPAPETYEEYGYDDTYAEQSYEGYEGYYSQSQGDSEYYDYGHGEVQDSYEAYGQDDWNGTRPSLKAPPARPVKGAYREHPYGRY
Sequence of UniProt Q6DN03 (Q6DN03 whole entry, looked up): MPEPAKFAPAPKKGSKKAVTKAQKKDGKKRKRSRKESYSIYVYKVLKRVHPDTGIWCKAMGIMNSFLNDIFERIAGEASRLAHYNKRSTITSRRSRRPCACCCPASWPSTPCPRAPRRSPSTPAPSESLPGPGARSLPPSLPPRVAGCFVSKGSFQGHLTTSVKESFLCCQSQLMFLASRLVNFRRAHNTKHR
Sequence of UniProt Q16836 (Q16836 whole entry, looked up): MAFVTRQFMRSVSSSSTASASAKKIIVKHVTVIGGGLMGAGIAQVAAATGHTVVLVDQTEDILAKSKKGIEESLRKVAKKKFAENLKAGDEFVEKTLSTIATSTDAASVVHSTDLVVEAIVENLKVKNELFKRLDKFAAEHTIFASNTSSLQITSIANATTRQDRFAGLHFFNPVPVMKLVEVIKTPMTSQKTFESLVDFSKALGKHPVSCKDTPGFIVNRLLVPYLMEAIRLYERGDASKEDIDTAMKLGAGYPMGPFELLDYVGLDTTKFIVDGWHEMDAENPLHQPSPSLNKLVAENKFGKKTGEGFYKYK
Sequence of UniProt Q8TDG4 (Q8TDG4 whole entry, looked up): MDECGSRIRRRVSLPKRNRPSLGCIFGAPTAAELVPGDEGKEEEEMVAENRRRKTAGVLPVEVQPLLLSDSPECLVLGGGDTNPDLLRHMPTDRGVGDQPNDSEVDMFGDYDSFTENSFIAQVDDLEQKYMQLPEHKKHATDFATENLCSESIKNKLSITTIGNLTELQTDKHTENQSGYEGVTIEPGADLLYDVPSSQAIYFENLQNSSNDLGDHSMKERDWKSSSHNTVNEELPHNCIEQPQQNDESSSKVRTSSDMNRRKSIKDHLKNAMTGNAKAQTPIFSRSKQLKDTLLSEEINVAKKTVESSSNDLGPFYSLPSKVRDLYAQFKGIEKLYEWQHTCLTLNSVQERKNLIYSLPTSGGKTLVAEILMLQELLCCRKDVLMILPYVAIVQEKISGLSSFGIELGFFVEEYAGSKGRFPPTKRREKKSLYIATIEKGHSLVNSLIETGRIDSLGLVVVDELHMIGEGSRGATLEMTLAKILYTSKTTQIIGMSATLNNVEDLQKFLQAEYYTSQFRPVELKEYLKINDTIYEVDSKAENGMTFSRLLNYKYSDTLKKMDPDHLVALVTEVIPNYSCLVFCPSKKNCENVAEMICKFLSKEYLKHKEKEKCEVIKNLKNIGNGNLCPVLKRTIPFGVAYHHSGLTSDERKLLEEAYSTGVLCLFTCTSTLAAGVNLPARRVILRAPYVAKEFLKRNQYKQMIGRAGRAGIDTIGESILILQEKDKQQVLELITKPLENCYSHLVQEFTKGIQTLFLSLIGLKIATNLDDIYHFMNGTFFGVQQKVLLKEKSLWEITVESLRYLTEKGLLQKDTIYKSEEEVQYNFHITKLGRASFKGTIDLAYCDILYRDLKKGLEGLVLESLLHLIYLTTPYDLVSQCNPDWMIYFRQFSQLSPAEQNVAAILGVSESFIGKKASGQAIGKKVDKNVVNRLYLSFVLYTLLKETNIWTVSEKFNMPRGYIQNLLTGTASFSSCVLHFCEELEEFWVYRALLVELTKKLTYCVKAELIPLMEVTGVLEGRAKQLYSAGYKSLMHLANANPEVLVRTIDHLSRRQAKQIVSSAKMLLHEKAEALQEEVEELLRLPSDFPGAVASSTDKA
Sequence of UniProt P32780 (P32780 whole entry, looked up): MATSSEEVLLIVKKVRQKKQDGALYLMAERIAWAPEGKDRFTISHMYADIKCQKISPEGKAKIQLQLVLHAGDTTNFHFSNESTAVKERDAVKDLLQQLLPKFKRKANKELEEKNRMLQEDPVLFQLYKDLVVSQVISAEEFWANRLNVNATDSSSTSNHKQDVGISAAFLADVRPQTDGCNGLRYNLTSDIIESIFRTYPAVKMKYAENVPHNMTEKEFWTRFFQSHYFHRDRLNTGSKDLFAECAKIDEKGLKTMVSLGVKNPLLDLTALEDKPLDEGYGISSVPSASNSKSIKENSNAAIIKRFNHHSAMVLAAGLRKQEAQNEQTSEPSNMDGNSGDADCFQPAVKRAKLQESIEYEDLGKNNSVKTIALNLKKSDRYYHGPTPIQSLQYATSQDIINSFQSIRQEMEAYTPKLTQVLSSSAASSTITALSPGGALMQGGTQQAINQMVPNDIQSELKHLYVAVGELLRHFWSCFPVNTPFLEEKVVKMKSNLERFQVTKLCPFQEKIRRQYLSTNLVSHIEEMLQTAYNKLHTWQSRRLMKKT
Sequence of UniProt P17096 (P17096 whole entry, looked up): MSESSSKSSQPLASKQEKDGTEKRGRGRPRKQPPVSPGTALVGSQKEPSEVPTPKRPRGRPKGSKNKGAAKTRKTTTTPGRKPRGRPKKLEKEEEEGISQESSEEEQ

| Target | log2 fold change [1] | log2 fold change [2] | log2 fold change [3] | log2 fold change [4] | log2 fold change [5] | log2 fold change [6] | log2 fold change [7] | log2 fold change [8] | log2 fold change [9] | log2 fold change [10] |
| --- | --- | --- | --- | --- | --- | --- | --- | --- | --- | --- |
| KDM5C (UniProt P41229) | -0.02 | -0.115 | 0.059 | -0.009 | 0.04 | -0.018 | 0.176 | -0.01 | 0.09 | -0.013 |
| HMGA1 (UniProt P17096) | -0.108 | 0.066 | -0.001 | -0.007 | 0.023 | -0.005 | -0.018 | 0.046 | 0.011 | -0.027 |
| IGF2BP3 (UniProt O00425) | 0.012 | -0.147 | -0.022 | -0.028 | -0.016 | -0.022 | 0.218 | 0.006 | -0.003 | -0.017 |
| HERC2 (UniProt O95714) | -0.075 | -0.316 (active) | -0.109 | -0.085 | -0.077 | 0.027 | 0.111 | -0.007 | 0.005 | 0.004 |
| H2AFY (UniProt O75367) | -0.034 | 0.079 | -0.026 | 0.106 | 0.329 (active) | 0.094 | 0.014 | 0.001 | 0 | 0 |
| HNRNPUL1 (UniProt Q9BUJ2) | 0.006 | 0.01 | -0.011 | 0.002 | -0.027 | 0.003 | -0.003 | -0.012 | 0.007 | -0.015 |
| GTPBP2 (UniProt Q9BX10) | -0.001 | -0.045 | 0.039 | 0.018 | -0.037 | 0.002 | 0.079 | 0.034 | -0.07 | 0.058 |
| KHDRBS1 (UniProt Q07666) | 0.039 | -0.045 | 0.017 | -0.006 | 0.007 | 0.019 | -0.139 | -0.025 | 0.011 | -0.01 |
| HNRNPDL (UniProt O14979) | 0.01 | -0.017 | 0.018 | -0.006 | -0.002 | -0.028 | -0.017 | 0.04 | -0.005 | -0.029 |
| HECTD3 (UniProt Q5T447) | 0.007 | -0.047 | 0.02 | 0.045 | -0.023 | 0.02 | 0.11 | -0.015 | 0.002 | 0.014 |
| HELQ (UniProt Q8TDG4) | 0.059 | -0.016 | 0.045 | 0.037 | 0.054 | 0.046 | 0.09 | 0.132 | -0.041 | -0.177 |
| INTS14 (UniProt Q96SY0) | -0.001 | -0.066 | 0.032 | 0.025 | 0.02 | 0.006 | -0.1 | -0.018 | 0.015 | -0.003 |
| GYPA, A0A2R8Y7F9 | -0.218 |  |  |  |  |  |  |  |  |  |
| IRAK4 (UniProt Q9NWZ3) | 0.01 | -0.083 | 0.261 (active) | 0.145 | -0.018 | -0.032 | 0.032 | 0.006 | 0.111 | 0.045 |
| GNE isoform 2 (UniProt Q9Y223) | 0.028 | -0.12 | 0.016 | -0.011 | -0.024 | -0.008 | 0.176 | 0.041 | 0.026 | -0.014 |
| HK1 isoform 2 (UniProt P19367) | -0.001 | -0.038 | -0.009 | 0.001 | -0.011 | 0.003 | 0.004 | 0.017 | -0.007 | -0.011 |

| Target | log2 fold change [1] | log2 fold change [2] | log2 fold change [3] | log2 fold change [4] | log2 fold change [5] | log2 fold change [6] | log2 fold change [7] | log2 fold change [8] | log2 fold change [9] | log2 fold change [10] |
| --- | --- | --- | --- | --- | --- | --- | --- | --- | --- | --- |
| HLCS (UniProt P50747) | -0.015 | 0.036 | 0.018 | 0.017 | 0.025 | 0.003 | 0.053 | -0.01 | 0.038 | 0.013 |
| KEAP1 (UniProt Q14145) | -0.024 | -0.019 | -0.008 | 0.014 | 0.017 | 0.043 | -0.094 | 0.012 | 0.013 | 0.018 |
| HARS (UniProt P12081) | 0 | 0.001 | -0.02 | -0.02 | -0.054 | -0.03 | 0.254 (active) | 0.003 | 0.015 | 0.007 |
| HIST2H2BC (UniProt Q6DN03) | 0.024 | 0.004 | 0.019 | -0.148 | -0.003 | 0.092 | 0.143 | 0.005 | 0.008 | -0.12 |
| INTS1 (UniProt Q8N201) | 0.009 | -0.028 | 0.013 | 0.019 | 0.004 | 0.028 | -0.018 | 0.021 | 0.007 | -0.04 |
| GMIP (UniProt Q9P107) | -0.078 | -0.139 | 0.088 | 0.033 | -0.01 | 0.061 | 0.031 | -0.014 | -0.078 | 0.11 |
| IARS2 (UniProt Q9NSE4) | 0.072 | 0.021 | -0.026 | 0.004 | -0.003 | -0.006 | 0.014 | -0.013 | -0.011 | 0.004 |
| HSPB1 (UniProt P04792) | 0.003 | -0.023 | -0.003 | 0 | -0.036 | -0.001 | 0.025 | 0.012 | 0.009 | -0.012 |
| HADH isoform 2 (UniProt Q16836) | 0.048 | 0.003 | -0.024 | 0.061 | 0.09 | -0.048 | 0.03 | 0.021 | -0.002 | 0.042 |
| GSTZ1 (UniProt G3V4T6) | -0.016 | 0.018 | 0.01 | 0.061 | 0.028 | -0.045 | 0.35 (active) | 0.023 | 0.049 | 0.002 |
| INPP4A (UniProt Q96PE3) | -0.032 | -0.051 | 0.033 | 0.046 | 0.009 | 0.01 | -0.019 | -0.026 | 0.01 | -0.033 |
| GTF2H1 (UniProt P32780) | -0.053 | -0.023 | 0.05 | 0.041 | 0.031 | -0.004 | -0.059 | 0.065 | -0.021 | -0.015 |
| IGF2BP2 (UniProt Q9Y6M1) | 0.016 | -0.124 | 0.043 | -0.008 | -0.014 | 0.004 | 0.201 | 0.042 | -0.005 | 0.001 |
| HNRNPD isoform 3 (UniProt Q14103) | 0.017 | 0.008 | 0.004 | 0.117 | 0.146 | 0.036 | 0.016 | 0.024 | 0.001 | 0.113 |
| IMMT (UniProt Q16891) | 0.031 | -0.079 | -0.03 | 0.019 | -0.041 | 0.014 | -0.045 | 0.034 | -0.145 | -0.022 |
